According to PubChem BioAssay (NCATS):
Several values for one entry are separate records, joined by “and”; a condition that tells them apart may be missing. Equal values may be shown once. Results filed as inconclusive are left out. Activity calls are given as the source filed them. The call rests on the fitted dose curve; in most records, active means well fitted curve in the direction sought with a large enough effect; inconclusive means small, poorly fitted or top-dose-only effect, or another doubt; inactive means no such curve, though single readings can be large; an effect the other way counts as inactive or inconclusive.

Experiments:
[1] = Viability qHTS for spleen associated tyrosine kinase inhibitor (SYKi) naive MV4-11 cells (AID 1963823); further: potency means the concentration at half of the fitted maximal effect; nearly all actives have a fitted effect of over 40% in size
Method in brief: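 CellTiter-Glo luminescence, 10 min room-temperature incubation, gave viability. Cells: naive MV4-11 (500/well), treated 72 hr at 37 C, 5% CO2.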

[2] = Viability qHTS for spleen associated tyrosine kinase inhibitor (SYKi) drug resistant MV4-11 cells (AID 1963824); further: potency means the concentration at half of the fitted maximal effect; nearly all actives have a fitted effect of over 35% in size
Method in brief: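 CellTiter-Glo luminescence, read 10 min after reagent addition, reports viability after a 72 hr compound exposure. Cells are an MV4-11 line made resistant to SYK inhibition, seeded at 500 per well onto compound-containing plates.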

[3] = Quantitative highthroughput screen to assess conditional lethalithy of NOMO1 cells grown in RPMI1640 with untreated serum (RPMI+s) (AID 1963876); further: nearly all actives have a fitted effect of over 35% in size; further: potency means the concentration at half of the fitted maximal effect;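 on Viability: 100% = DMSO wells and 0% = empty wells without cells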
Method in brief: (§1)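 Each medium arm—HPLM with 10% dialyzed FBS, or RPMI1640 with 5 mM glucose and 10% untreated or dialyzed FBS—was screened against an 11-point, 3-fold compound titration for 48 h at 37 °C, with CellTiter-Glo luminescence as endpoint.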

[4] = Quantitative highthroughput screen to assess conditional lethalithy of P12 Ichikawa cells grown in Human Plasma-Like Medium with dialyzed fetal bovine serum (HPLM+ds) (AID 1963879); conditions: Potency: viability; further: potency means the concentration at half of the fitted maximal effect; nearly all actives have a fitted effect of over 35% in size
Method in brief: as §1

[5] = Quantitative highthroughput screen to assess conditional lethalithy of P12 Ichikawa cells grown in RPMI1640 with dialyzed fetal bovine serum (RPMI+ds) (AID 1963880); conditions: Potency: P12-Ichikawa viability; further: nearly all actives have a fitted effect of over 35% in size; further: potency means the concentration at half of the fitted maximal effect;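 on Viability: 100% = DMSO wells and 0% = empty wells on each plate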
Method in brief: as §1

[6] = Quantitative highthroughput screen to assess conditional lethalithy of P12 Ichikawa cells grown in RPMI1640 with untreated serum (RPMI+s) (AID 1963881); conditions: Potency: viability; further: nearly all actives have a fitted effect of over 35% in size; further: potency means the concentration at half of the fitted maximal effect;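 on Viability: series mostly up to about 46 µM; 100% = DMSO wells and 0% = empty wells without cells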
Method in brief: as §1

[7] = Quantitative highthroughput screen to assess conditional lethalithy of SEM cells grown in Human Plasma-Like Medium with dialyzed fetal bovine serum (HPLM+ds) (AID 1963882); further: nearly all actives have a fitted effect of over 35% in size; further: potency means the concentration at half of the fitted maximal effect; on Viability: series mostly up to about 46 µM
Method in brief: as §1

[8] = Quantitative highthroughput screen to assess conditional lethalithy of SEM cells grown in RPMI1640 with unreated serum (RPMI+s) (AID 1963883)
Method in brief: as §1

[9] = Quantitative highthroughput screen to assess conditional lethalithy of SEM cells grown in RPMI1640 with dialyzed fetal bovine serum (RPMI+ds) (AID 1963884); further: nearly all actives have a fitted effect of over 35% in size; further: potency means the concentration at half of the fitted maximal effect;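 on Viability: series mostly up to about 46 µM; 100% = DMSO control wells and 0% = empty wells without cells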
Method in brief: as §1

[10] = Cellular viability qHTS for adrenocortical cancer (ACC) cell line SW-13 (AID 1963989); conditions: SW-13 ACC cells viability, CellTiter-Glo, 48 h; activity (max response): active compounds read low; further: nearly all actives have a fitted effect of over 65% in size; further: potency means the concentration at half of the fitted maximal effect;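 on activity (max response): cells grown in serum-free medium with ITS supplement; on the % scale 0 is the no-effect control and ±100 the full control effect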
Method in brief: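 Here, serum-free SW-13 cultures were dosed up to 46 uM. Following 48 h, ATP-dependent luminescence (CellTiter-Glo) reported viable cells, and logistic modeling produced IC50 values.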

[11] = Quantitative highthroughput screen to assess conditional lethalithy of NOMO1 cells grown in Human Plasma-Like Medium with dialyzed fetal bovine serum (HPLM+ds) (AID 1963878)
Method in brief: as §1

[12] = Cellular viability qHTS for adrenocortical cancer (ACC) cell line NCI-H295R (AID 1963990); further: nearly all actives have a fitted effect of over 60% in size; further: potency means the concentration at half of the fitted maximal effect
Method in brief: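 Viability of NCI-H295R after 48 h of treatment (final up to 46 uM) measured through cellular ATP luminescence.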

CCc1c2c(nc3ccc(OC(=O)N4CCC(N5CCCCC5)CC4)cc13)-c1cc3c(c(=O)n1C2)COC(=O)[C@]3(O)CC
active: Potency [1] 2.99 µM and 263 nM | Potency [2] 2.66 µM and 296 nM | Potency [3] 2.96 µM | Potency [4] 1.18 µM | Potency [5] 1.18 µM | Potency [6] 0.833 µM | Potency [7] 2.35 µM | Potency [8] 1.87 µM | Potency [9] 1.48 µM | Potency [10] 3.66 µM and 3.55 µM

COc1c(Cl)cc2c([nH]c3cnccc32)c1NC(=O)c1cccnc1C
active: Potency [1] 20.9 µM | Potency [2] 18.6 µM and 20.6 µM
inactive: Potency [3] | Potency [11] | Potency [5] | Potency [6] | Potency [7] | Potency [9] | activity (max response) [10] -4.78% | Potency [12]

Clc1ccc(C(Cn2ccnc2)OCc2ccsc2Cl)c(Cl)c1 (stereo unspecified)
active: Potency [1] 8.33 µM | Potency [2] 9.34 µM | Potency [10] 18.4 µM | Potency [12] 31.6 µM
inactive: Potency [3] | Potency [11]

Cc1ccc(C(=O)N(CCCN)[C@@H](c2nc3cc(Cl)ccc3c(=O)n2Cc2ccccc2)C(C)C)cc1
active: Potency [1] 0.0042 µM | Potency [2] 0.0037 µM | Potency [3] 0.0013 µM | Potency [4] 0.0013 µM | Potency [5] 0.0021 µM | Potency [6] 0.0013 µM | Potency [8] 0.0012 µM | Potency [10] 0.01 µM | Potency [12] 0.0794 µM

Nc1ccc(C(=O)c2cc3c(ccc4ccccc43)[nH]2)cc1
active: Potency [1] 4.28 µM | Potency [2] 4.81 µM | Potency [3] 14.8 µM | Potency [4] 2.96 µM | Potency [5] 5.9 µM | Potency [6] 3.32 µM | Potency [7] 2.96 µM | Potency [8] 3.72 µM | Potency [9] 2.96 µM | Potency [10] 2.24 µM | Potency [12] 2.51 µM
